# From paper PMC11062922 (Nature Chemical Biology, 2023)
# Like-named read-outs stand apart in the source and are kept apart here.
# Assays:
# Set-up in all cases: species or system human, MV4-11 + K-562 + COLO205 + SK-N-BE2 + OVCAR-8
# EPHA4 = conditions: read-out: apparent Kd, n = 1
# EPHB2 = conditions: read-out: apparent Kd, n = 1
# EPHB4 = conditions: read-out: apparent Kd, n = 1
# ERCC2 = conditions: read-out: apparent Kd, n = 1
# MAP4K5 = conditions: read-out: apparent Kd, n = 1
# CDK16 = conditions: read-out: apparent Kd, n = 1
# CSNK1A1 = conditions: read-out: apparent Kd, n = 1
# CSNK1D = conditions: read-out: apparent Kd; compound concentrations:100 nM and 1000 nM (sheet 'Samples'); n = 1
# RIOK2 = conditions: read-out: apparent Kd, n = 1
# TGFBR2 = conditions: read-out: apparent Kd, n = 1
# TAOK1 = conditions: read-out: apparent Kd, n = 1
# BUB1 = conditions: read-out: apparent Kd, n = 1
# MAPK10 = conditions: read-out: apparent Kd, n = 1
# PKN3 = conditions: read-out: apparent Kd; compound concentrations:100 nM and 1000 nM (sheet 'Samples'); n = 1
# MAP2K1 = conditions: read-out: apparent Kd, compound concentrations: 100 nM and 1000 nM (sheet 'Samples'), n = 1
# EPHA2 = conditions: read-out: apparent Kd, n = 1
# PDGFRB = conditions: read-out: apparent Kd, compound concentrations: 100 nM and 1000 nM (sheet 'Samples'), n = 1
# AKT1 = conditions: read-out: apparent Kd, n = 1
# MAPK11 = conditions: read-out: apparent Kd; compound concentrations:100 nM and 1000 nM (sheet 'Samples'); n = 1
# NQO2 = conditions: read-out: apparent Kd, n = 1
# [1] = compound concentrations:100 nM and 1000 nM (sheet 'Samples')
structure (smiles),measurement,setting,value
COc1cc2ncn(-c3cc(OCCCc4ccccc4)c(C(N)=O)s3)c2cc1OC [GSK205189A],potency estimated from few doses,EPHA4; [1],1250 nM
same,potency estimated from few doses,EPHB2; [1],697 nM
same,potency estimated from few doses,EPHB4; [1],636 nM
same,potency estimated from few doses,ERCC2; [1],39.9 nM
Nc1ncc(-c2cn[nH]c2)c2scc(-c3ccc4c(c3)CCN4C(=O)Cc3ccccc3)c12 [GSK2593067A],potency estimated from few doses,"MAP4K5; compound concentrations: 100 nM and 1000 nM (sheet 'Samples'), CATDS: 8.2420323237496707E-2",674 nM
N#Cc1cccc(Nc2nccc(-c3cnn4ncccc34)n2)c1 [GW778894X],potency estimated from few doses,CDK16; [1],13 nM
same,potency estimated from few doses,CSNK1A1; [1],731 nM
same,potency estimated from few doses,CSNK1D,199 nM
same,potency estimated from few doses,ERCC2; [1],780 nM
same,potency estimated from few doses,RIOK2; [1],75.3 nM
same,potency estimated from few doses,TGFBR2; [1],35.7 nM
COc1cc2ncn(-c3cc(OCc4cccs4)c(C(N)=O)s3)c2cc1OC [GSK312948A],potency estimated from few doses,MAP4K5; [1],116 nM
CN1CCc2ccc(Nc3nccc(-c4c(-c5cccc(NC(=O)c6c(F)cccc6F)c5)nc5ccccn45)n3)cc2C1.Cl [GSK1010829B],potency estimated from few doses,"MAP4K5; compound concentrations: 100 nM and 1000 nM (sheet 'Samples'), CATDS: 3.0196131161379001E-2",2130 nM
same,potency estimated from few doses,"TAOK1; compound concentrations: 100 nM and 1000 nM (sheet 'Samples'), CATDS: 4.1687643746907199E-2",830 nM
CC(C)c1nc(-c2cccc(NS(=O)(=O)c3c(F)cccc3F)c2F)c(-c2ccnc(Nc3ccc(N4CCOCC4)nc3)n2)s1 [GSK2008607A],potency estimated from few doses,"BUB1; compound concentrations: 100 nM and 1000 nM (sheet 'Samples'), CATDS: 2.5044910199505301E-2",721 nM
same,potency estimated from few doses,"CDK16; compound concentrations: 100 nM and 1000 nM (sheet 'Samples'), CATDS: 3.1735932444665597E-2",424 nM
Fc1ccc(-c2c(-c3ccncc3)[nH]c3nccnc23)cc1 [RO1155697-000],potency estimated from few doses,BUB1; [1],1970 nM
same,potency estimated from few doses,CSNK1A1; [1],667 nM
same,potency estimated from few doses,CSNK1D,8.23 nM
same,potency estimated from few doses,MAPK10; [1],869 nM
same,potency estimated from few doses,PKN3,31.1 nM
same,potency estimated from few doses,TAOK1; [1],1150 nM
N#Cc1cnc2cc(-c3cnc(CNCCN4CCOCC4)s3)ccc2c1Nc1ccc(Oc2ccccc2)cc1 [GW664114X],potency estimated from few doses,MAP2K1; CATDS: 5.9486551355906997E-2,606 nM
same,potency estimated from few doses,"MAP4K5; compound concentrations: 100 nM and 1000 nM (sheet 'Samples'), CATDS: 0.103025865385486",199 nM
CC(=O)N1CCN(c2ccc(Nc3nccc(-c4sc(C(C)C)nc4-c4cccc(NS(=O)(=O)c5cccc(Cl)c5)c4)n3)cn2)CC1 [GSK1660437A],potency estimated from few doses,"BUB1; compound concentrations: 100 nM and 1000 nM (sheet 'Samples'), CATDS: 4.8956093582398198E-2",873 nM
same,potency estimated from few doses,"CDK16; compound concentrations: 100 nM and 1000 nM (sheet 'Samples'), CATDS: 4.5005275972449597E-2",1070 nM
CC(C)c1nc(-c2cccc(NS(=O)(=O)c3c(F)cccc3F)c2)c(-c2ccnc(Nc3ccc(N4CCOCC4)nc3)n2)s1.Cl [GSK1723980B],potency estimated from few doses,"BUB1; compound concentrations: 100 nM and 1000 nM (sheet 'Samples'), CATDS: 3.0141053938719398E-2",191 nM
same,potency estimated from few doses,"CDK16; compound concentrations: 100 nM and 1000 nM (sheet 'Samples'), CATDS: 2.4648897890500801E-2",294 nM
CNC(=O)c1ccccc1Nc1nc(Nc2cccc(CS(C)(=O)=O)c2)ncc1C.O=CO [GSK1520489A],potency estimated from few doses,"EPHA2; compound concentrations: 100 nM and 1000 nM (sheet 'Samples'), CATDS: 2.7940284559804102E-2",66.2 nM
same,potency estimated from few doses,"MAPK10; compound concentrations: 100 nM and 1000 nM (sheet 'Samples'), CATDS: 1.2611209241053301E-2",502 nM
same,potency estimated from few doses,PDGFRB; CATDS: 9.8482456119854799E-3,1420 nM
CC(C)c1nc(-c2ccc(F)c(NS(=O)(=O)c3c(F)cccc3F)c2)c(-c2ccnc(Nc3ccc(N4CCOCC4)nc3)n2)s1 [GSK1804250A],potency estimated from few doses,BUB1; [1],553 nM
same,potency estimated from few doses,CDK16; [1],1890 nM
Nc1nc(N)c2nc(-c3ccccc3)[nH]c2n1 [SKF-12778],potency estimated from few doses,AKT1; [1],1480 nM
same,potency estimated from few doses,CSNK1A1; [1],972 nM
same,potency estimated from few doses,CSNK1D,2130 nM
same,potency estimated from few doses,MAPK10; [1],925 nM
same,potency estimated from few doses,RIOK2; [1],1620 nM
CS(=O)(=O)Cc1ccc(Nc2nccc(-c3c(-c4cccc(NC(=O)c5c(F)cccc5F)c4)nn4ccccc34)n2)cc1 [GSK323543A],potency estimated from few doses,"ERCC2; compound concentrations: 100 nM and 1000 nM (sheet 'Samples'), CATDS: 6.1110797752593003E-2",1570 nM
CC(=O)N1CCN(c2ccc(Nc3nccc(-c4sc(C(C)C)nc4-c4cccc(NS(=O)(=O)c5ccccc5)c4)n3)cn2)CC1 [GSK1645872A],potency estimated from few doses,"BUB1; compound concentrations: 100 nM and 1000 nM (sheet 'Samples'), CATDS: 3.26865073204873E-2",604 nM
same,potency estimated from few doses,"CDK16; compound concentrations: 100 nM and 1000 nM (sheet 'Samples'), CATDS: 3.8372919727344801E-2",431 nM
CNc1nccc(-c2c(-c3ccc(F)cc3)ncn2C2CCN(C)CC2)n1 [SB-222903],potency estimated from few doses,BUB1; [1],1920 nM
same,potency estimated from few doses,CSNK1A1; [1],139 nM
same,potency estimated from few doses,CSNK1D,11.1 nM
same,potency estimated from few doses,MAPK10; [1],976 nM
same,potency estimated from few doses,MAPK11,1080 nM
Cc1ccc(O)cc1Nc1ccnc2ccc(C(C)(C)C)cc12 [GW856805X],potency estimated from few doses,"EPHA2; compound concentrations: 100 nM and 1000 nM (sheet 'Samples'), CATDS: 8.0596912814025104E-2",18.5 nM
same,potency estimated from few doses,"EPHA4; compound concentrations: 100 nM and 1000 nM (sheet 'Samples'), CATDS: 7.4195620286495498E-2",22 nM
same,potency estimated from few doses,"EPHB2; compound concentrations: 100 nM and 1000 nM (sheet 'Samples'), CATDS: 6.5287043089823998E-2",29.3 nM
same,potency estimated from few doses,"EPHB4; compound concentrations: 100 nM and 1000 nM (sheet 'Samples'), CATDS: 0.113366992887299",9.72 nM
same,potency estimated from few doses,"TGFBR2; compound concentrations: 100 nM and 1000 nM (sheet 'Samples'), CATDS: 3.9995494154685202E-2",130 nM
Cl.Cn1c(=O)c(Cc2ccc(F)cc2F)cc2cnc(NC3CCOCC3)nc21 [RO3308757-001],potency estimated from few doses,EPHA2; [1],1130 nM
same,potency estimated from few doses,EPHA4; [1],743 nM
same,potency estimated from few doses,EPHB2; [1],364 nM
same,potency estimated from few doses,EPHB4; [1],268 nM
same,potency estimated from few doses,ERCC2; [1],239 nM
same,potency estimated from few doses,MAPK10; [1],886 nM
CC(=O)c1c(-c2ccncc2)[nH]c(-c2ccncc2)c1C [GW493036X],potency estimated from few doses,"CSNK1A1; compound concentrations: 100 nM and 1000 nM (sheet 'Samples'), CATDS: 4.1725323261606301E-2",874 nM
same,potency estimated from few doses,CSNK1D,2040 nM
same,potency estimated from few doses,NQO2; [1],1110 nM
same,potency estimated from few doses,PKN3,1070 nM
COc1cc(/C=N/Nc2ncnc3[nH]ncc23)ccc1O [GW578748X],potency estimated from few doses,RIOK2; [1],1600 nM
Cc1cc(O)cc(C)c1/C=C/c1cncc(-c2nn[nH]n2)c1.Cl [GW441806A],potency estimated from few doses,"EPHA2; compound concentrations: 100 nM and 1000 nM (sheet 'Samples'), CATDS: 4.6112446535010898E-2",1310 nM
O=S(=O)(c1ccc(-c2ccnc3[nH]ccc23)cc1)N1CCCC1 [GSK846226A],potency estimated from few doses,RIOK2; [1],2220 nM
same,potency estimated from few doses,TAOK1; [1],1690 nM
Cn1cc(-c2cnc(N)c3c(-c4ccc5c(c4)CCN5C(=O)Cc4ccccc4)csc23)cn1 [GSK2593074A],potency estimated from few doses,MAP4K5; [1],302 nM
COc1cc2ncn(-c3cc(O[C@H](C)c4ccccc4Cl)c(C(N)=O)s3)c2cc1OC [GSK237701A],potency estimated from few doses,MAP4K5; [1],1160 nM
COc1ccc(Nc2nccc(N3CCC(NC(=O)Nc4cccc(OC)c4)C3)n2)cc1 (stereo not drawn) [GSK1379742A],potency estimated from few doses,MAP2K1; CATDS: 0.105548477944527,2400 nM
CS(=O)(=O)c1ccc(-c2nc3n(c2-c2ccncc2)CCC3)cc1 [SKF-105942],potency estimated from few doses,"NQO2; compound concentrations: 100 nM and 1000 nM (sheet 'Samples'), CATDS: 0.142598499620046",1270 nM
Clc1ccc(-c2nn3ncccc3c2-c2ccnc(Nc3ccccc3)n2)cc1 [GW829055X],potency estimated from few doses,"AKT1; compound concentrations: 100 nM and 1000 nM (sheet 'Samples'), CATDS: 3.4502228955022099E-2",1670 nM
same,potency estimated from few doses,"CSNK1A1; compound concentrations: 100 nM and 1000 nM (sheet 'Samples'), CATDS: 3.2884610425315097E-2",1900 nM
same,potency estimated from few doses,MAP2K1; CATDS: 0.148171076580532,138 nM
same,potency estimated from few doses,"RIOK2; compound concentrations: 100 nM and 1000 nM (sheet 'Samples'), CATDS: 3.5482707178261498E-2",1560 nM
Fc1cccc(COc2ccc(Nc3ncncc3C#Cc3ccccc3)cc2Cl)c1 [GW651576X],potency estimated from few doses,"AKT1; compound concentrations: 100 nM and 1000 nM (sheet 'Samples'), CATDS: 4.6282631455897803E-2",2130 nM
same,potency estimated from few doses,MAP2K1; CATDS: 4.57330679966748E-2,2200 nM
same,potency estimated from few doses,"RIOK2; compound concentrations: 100 nM and 1000 nM (sheet 'Samples'), CATDS: 5.4268483350181501E-2",1510 nM
Cc1ccc(NC(=O)Nc2ccccc2)cc1-c1ccc(C(=O)Nc2ccncc2)cc1 [GSK1398471A],potency estimated from few doses,PDGFRB; CATDS: 0.100538994858546,1940 nM
O=C1NC(=O)C(c2cccc(Cl)c2)=C1Nc1ccc(O)c(Cl)c1 [SB-409514],potency estimated from few doses,PDGFRB; CATDS: 0.33776588797305401,1280 nM
